# High-throughput results deposited in PubChem by several laboratories.
# Sampled rows, rich in hits. Any-hit rate of the full collection: about 3.3%.
# FXN GAA850 act = increases GAA850 frataxin promoter reporter activity; hit rate 0.56% among 360,000; activation, % at 6 µM; HEK293 lucGAA850 FXN promoter luciferase reporter, 24 h; percent of 10 µM SAHA response; AID 540364;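 active means activation above the average of all compounds screened plus 3 SD, cutoff fixed separately per campaign, cut at about 7.5% in these data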;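 further: 0% = DMSO wells and 100% = 10 µM SAHA wells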
# esBAF inh = blocks esBAF chromatin remodeling in mouse ES cells | hit rate 2% among 350,000 | Bmi1-luciferase knock-in reporter, 24 h; 100% = twice the neutral-well signal | reporter increase, % at 12.5 µM; in the data active means activation above about 40%; inconclusive means no clear call, values can overlap the other calls;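 further: 0% = median of the plate's neutral control wells and 100% = double that signal; a rise in the Bmi1 reporter signal indicates esBAF inhibition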
# Wnt act = Wnt/beta-catenin pathway activation. activation, % at 9.35 µM. hit rate 1.2% among 300,000. Wnt/beta-catenin reporter cell assay, activator, plate reader. AID 743398; in the data active means activation above about 30%, passing the limit was not always enough; inconclusive means no clear call, values can overlap the other calls;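 further: 0% = neutral control wells and 100% = positive control wells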
# MITF act = activators of MITF-driven TRPM1 promoter activity in SK-MEL-5 cells | SK-MEL-5 TRPM1-promoter luciferase, 24 h; % of positive control, neutral wells = 0 | activation, % at 12.5 µM | hit rate 0.75% among 300,000 | AID 588334;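 active means mean activation of at least 80% with every replicate also reaching 80%; inconclusive means mean reaches 80% but some replicate falls short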;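 further: 0% = neutral control wells and 100% = parthenolide positive control wells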
# Statin myotox sup = suppressors of simvastatin-induced myotoxicity in C2C12 myotubes; rescue of ATP level, % at 7.49 µM; hit rate 0.78% among 330,000; AID 602340; ATP luminescence, 48 h; scaled: DMSO 0, geranylgeraniol control 100;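 active means mean ATP rescue above about 67%, or every replicate alone reaching that limit, limit read from the data, passing the limit was not always enough; inconclusive means no clear call, values can overlap the other calls; inactive means mean under the limit and some replicate under it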;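 further: myotubes were challenged with 10 µM simvastatin during compound exposure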
# Active calls of the source: *; ? = inconclusive; . = no result given.
SMILES,FXN GAA850 act,esBAF inh,Wnt act,MITF act,Statin myotox sup
CC(C)(C)NC(=O)c1ccccc1NC(=O)C1CCCO1 (configuration not stated),0,.,-1,4,.
COc1cc(NC(=O)CN(C)S(=O)(=O)c2ccc3c(c2)CC(C)N3C(C)=O)cc(OC)c1OC (configuration not stated),-2,-6,-1,-7,109*
Cc1ccc(OCC(=O)Nc2cccc(O)c2)cc1C,1,18,49*,104*,5
O=C(NCCSc1ccccc1)c1ccccc1F,5,47*,-1,.,1
CO[C@@H]1CN(C)C(=O)c2ccc(NC(=O)Nc3ccc4c(c3)OCO4)cc2OC[C@@H](C)NC[C@@H]1C,.,87*,.,.,10
COc1ccc(CN(Cc2cccn2C)C(=O)c2cc3cc(OC)ccc3[nH]2)cc1,0,-5,-4,-6,124*
Cc1ccc(S(=O)(=O)Nc2cccc3c2O[C@@H](CN(C)CC2CC2)[C@H](C)CN([C@@H](C)CO)C3=O)cc1,.,-2,.,.,5
O=C(Nc1nnc(Cc2ccccc2)s1)Nc1ccccc1F,2,53*,25,56,-4
CO[C@H]1CN(C)C(=O)c2cc(NC(=O)c3nc4ccccc4s3)ccc2OC[C@H](C)N(Cc2cncnc2)C[C@@H]1C,.,6,.,.,-8
COC(=O)[C@H]1[C@H](CO)[C@H]2Cn3c(ccc(C4=CCCCC4)c3=O)[C@H]2N1C(=O)C1CCC1,.,0,.,.,-13
C[C@@H]1CN([C@H](C)CO)C(=O)Cc2cc(NC(=O)Nc3cccc4ccccc34)ccc2O[C@H]1CN(C)Cc1ccc2c(c1)OCO2,.,-4,.,.,45
O=C(CC(C(=O)O)c1c[nH]c2ccccc12)c1ccccc1 (configuration not stated),0,27*,4,1,.
C[C@@H]1CCCCO[C@@H](CN(C)C)[C@H](C)CN([C@H](C)CO)C(=O)c2cc(N(C)C)ccc2O1,.,-4,.,.,17
CCCCOc1ccc(-c2nnn(CCC(=O)N3CCOCC3)n2)cc1,2,63*,11,60,-7
O=C(O)CSc1ncccn1,1,-5,5,6,-4
CC(=Nc1ccc(O)cc1)c1sc2ccccc2c1O,3,.,.,75,.
Cc1cc(NC(=O)c2ccoc2C)ccc1Br,5,88*,57*,86*,-32
CCCn1nnc(NC(=O)c2ccc3ccccc3c2)n1,3,.,9,122*,.
O=C(Nc1ncccc1O)c1ccc2ccccc2c1,0,-43,63*,4,-5
Cc1nc2ccc(NC(=O)Cc3c(F)cccc3Cl)cc2s1,4,.,39*,108*,.
Cc1cccc(NC(=O)c2cc(-c3cc(C)c(C)cc3O)n[nH]2)c1,3,70*,?,69,1
COc1ccc(NC(=O)c2cc3cc(OC)ccc3oc2=O)cc1,0,17,9,14,-1
Cc1nc(NC(=O)c2ccco2)sc1C(=O)O,0,11,8,-17,-114
Cc1cccc(OCC(=O)Nc2ccc3c(c2)OCO3)c1C,-2,12,10,.,.
COC(=O)C1=C(N)OC2=C(C(=O)CC(C)(C)C2)C1c1ccoc1 (configuration not stated),0,-1,.,8,98*
SMILES,FXN GAA850 act,esBAF inh,Wnt act,MITF act,Statin myotox sup
Cc1c(C(=O)OCC(=O)N2C(C)CCCC2C)oc2ccccc12 (configuration not stated),3,76*,19,74,0
Cc1noc(C)c1S(=O)(=O)Nc1ccc2c(c1)C(=O)N([C@@H](C)CO)C[C@@H](C)[C@@H](CN(C)C(=O)Nc1ccc(F)cc1)O2,.,1,.,.,-17
COc1ccc(C(=O)Nc2nc3ccccc3[nH]2)cc1OC,1,.,18,68,.
Cc1noc(C)c1NC(=O)NCC[C@@H]1CC[C@H](NC(=O)Nc2cccc(Cl)c2)[C@H](CO)O1,.,8,.,.,2
COC(=O)c1ccc(NC(=O)Nc2ccc(F)cc2F)cc1,5,79*,-4,50,-4
Cc1cccc(OCCCC(=O)Nc2nccs2)c1C,0,20,15,7,-32
Cc1ccc(NC(=O)c2ccc(Cl)cc2Cl)cc1O,1,.,48*,55,.
Cc1ccc(C)c(NC(=O)c2ccccc2NC(=O)C2CCCO2)c1 (configuration not stated),0,.,60*,-2,.
Cc1nn(-c2ccc(C(=O)O)cc2)c(N)c1-c1ccccc1,5,61*,20,59,.
C[C@@H]1CN([C@H](C)CO)C(=O)c2cc(C#CC3CCCCC3)cnc2O[C@H]1CN(C)C(=O)C1CCCCC1,.,4,.,.,37
C=C1CC(C)OC(c2ccccc2OCC(O)CN2CCCCC2)C1 (configuration not stated),0,-5,-1,-1,115*
CC(C)Oc1ccc(C(=O)NCCCNC(=O)c2cccnc2)cc1,2,2,38*,-3,3
CC[C@H]1c2[nH]c3ccc(C(C)C)cc3c2[C@@H]2CCN3C(=O)CCC[C@H]1[C@H]23,2,11,-3,0,-8
O=C(Cc1cccnc1)N[C@H]1CC[C@@H](CCn2cc(Cc3ccccc3)nn2)O[C@H]1CO,.,1,.,.,0
c1ccc(Cn2c(SCc3nc4ccccc4s3)nnc2-c2ccco2)cc1,2,40,.,18,11
C=CCn1c(=N)c(C#N)cc2c(=O)n3ccccc3nc21,-1,1,.,-8,94*
Cc1cccc(NC(=O)c2ccccc2-c2ccccc2)c1,2,.,1,2,.
CO[C@@H](CN(C)C(=O)C1CC1)[C@H](C)CN(C(=O)Nc1ccc(C(F)(F)F)cc1)[C@@H](C)CO,.,-3,.,.,-5
COc1ccccc1CNC(=O)C[C@H]1C=C[C@H](NC(C)=O)[C@@H](CO)O1,.,-6,.,.,-7
O=C(NC1CCCC1)N[C@@H]1CC[C@@H](CC(=O)N2CCOCC2)O[C@H]1CO,.,0,.,.,0
N#Cc1ccc(-c2nnnn2-c2ccc3c(c2)OCO3)cc1,2,0,0,3,107*
CCc1ccc(NC(=O)c2n[nH]c(=O)c3ccccc23)cc1,6,60*,29,107*,-4
Cc1cc(OCC(=O)Nc2ccc3c(c2)OCCO3)cc(C)c1Cl,-1,.,-2,-9,.
O=C(CN1C(=O)NC2(CCCCCC2)C1=O)c1ccc(Cl)cc1,-1,52*,15,56,-5
OC1c2cc(Br)ccc2N=C2CCCN21 (configuration not stated),3,24,2,-4,-3
Cc1ccc(C(=O)CSc2ccccn2)cc1,7,49*,.,65,0
COC(=O)c1sccc1-c1ccc(C(=O)Nc2cccc(Cl)c2)o1,8.3*,51*,.,.,-3
COCC#Cc1cnc2c(c1)C(=O)N([C@H](C)CO)C[C@H](C)[C@@H](CN(C)S(=O)(=O)c1cn(C)cn1)O2,.,5,.,.,-1
